We go through 95 compounds from ChEMBL document CHEMBL1157539, “Thousands of chemical starting points for antimalarial lead identification” (Nature, 2010).

The full ranking holds about 13,000 compounds; the median of “IFI” is about 4, and the highest 2% start at about 17. The list comes from a sample in which the highest values are over-represented; it also holds similar structures and randomly drawn compounds.

This experiment is described as follows: GSK_TCMDC: Inhibition Frequency Index (IFI). The number of non-kinase HTS assays where a compound showed > 50 % inhibition, expressed as a percentage of the number of such assays in which the compound was tested. The format is functional.
`OC(CNc1ccnc(Nc2ccc(Cl)cc2)n1)c1ccccc1C(F)(F)F` (stereo not given) displayed an IFI of 14.4%.
The value for `NCC(NC(=O)c1ccc(-c2c[nH]c3ncccc23)s1)c1ccccc1` (stereo not given) was 16.1%.
The value for `Oc1ccc2ccccc2c1CNCCC1CCCCC1` was 2.96%; that for `CCN(CC)CCN(Cc1ccc(-c2ccc(C(F)(F)F)cc2)cc1)C(=O)Cn1c(CCc2cccc(F)c2F)nc(=O)c2ccccc21` was 8.39%; that for `O=C(Nc1ccccc1)N(Cc1ccc(-c2cccc(CNC3CCCC3)c2)cc1)C1CCN(Cc2ccccc2)CC1` was 7.04%.
Turning to `CCCOc1ccc(CCCON2C(N)=NC(N)=NC2(C)C)cc1`, the IFI was 6.29%.
The value for `c1ccc(CCNc2ncnc3c2[nH]c2ccccc23)cc1` was 23.9%; that for `CC(C)NCC(=O)Nc1cccc(C(=O)Nc2cccc(C(F)(F)F)c2)c1` was 2.04%; that for `Oc1ccc(CCNCCCCNCCc2ccc(Cl)cc2)cc1O` was 6.12%.
The value for `CCCCNCc1cc(Cl)c2ccccc2c1O` was 6.77%.
In the case of `Cc1cccc(C)c1N1CCN(C2CCC(NC(=O)c3cc4ccccc4[nH]3)CC2)CC1` (stereo not given) it was 13.2%.
As for `O=C(Oc1ccc(C2CNCCc3c2cc(OC(=O)c2ccc(O)cc2)c(OC(=O)c2ccc(O)cc2)c3Cl)cc1)c1ccc(O)cc1` (stereo not given), the IFI turned out to be 5.07%.
In the case of `Clc1ccc(CNCCCCCCNCc2ccc(Cl)cc2)cc1` it was 11.3%; in that of `CCNc1cc(C)nc(Nc2ccc(NC(=O)c3ccccc3Cl)cc2)n1`, 11.3%; in that of `O=C(c1cccc(Br)c1)N1CCN(c2ccc([N+](=O)[O-])c(NC3CC3)c2)CC1`, 4.2%.
In the case of `CC1(C)C(=O)N=C2C1=C(O)C(=O)c1ccccc12` it was 17.2%; in that of `Nc1nc(O)c2c(n1)CCc1c(Br)cccc1-2`, 2.31%; in that of `CC(c1cccc(Nc2nccc(-c3c(-c4cccc(NC(=O)c5c(F)cccc5F)c4)nn4ccccc34)n2)c1)S(C)(=O)=O` (stereo not given), 6.31%.
The value for `COc1c(CNCCCCCCNCc2c(OC)c(OC)c3ccccc3c2OC)c(OC)c2ccccc2c1OC` was 21.3%.
Consider `O=C(c1cc(-c2cccs2)n[nH]1)N1CCN(S(=O)(=O)c2ccc(Br)cc2)CC1`, for which the IFI turned out to be 0%.
Turning to `NC(=O)COc1c(C2CCN(CCCCNC(=O)c3ccc(-c4ccc(Cl)cc4)c(O)c3)CC2)ccc2c1CCCC2`, the IFI is 13.8%.
The value for `CCCCOc1cc(CNCCCCCCNCc2cc(OCCCC)cc3ccccc23)c2ccccc2c1` was 12.5%.
In the case of `O=C(NC1CCN(Cc2ccc3c(c2)OCCO3)CC1)c1ccc(-c2cccc(C(F)(F)F)c2)s1` it was 22%.
The value for `CCC1CN2CCc3c([nH]c4ccccc34)[C@@H]2C[C@@H]1CC1NCCc2cc(OC)c(OC)cc21` (stereo not given in full) was 8.33%; that for `CN1CCN(CC2(Nc3nccc(NCCc4cn(C)c5ccccc45)n3)CCCCC2)CC1` was 14.3%.
In turn, `O=C(Cc1ccc(-c2ccccc2)cc1)N[C@H]1CCN(Cc2ccc(OCCCN3CCCCC3)cc2)C1` yielded an IFI of 7.53%.
In turn, `OCCN1CCN(Cc2ccc(-c3cccc(-c4nc5cc(F)ccc5[nH]4)c3)cc2)CC1` yielded an IFI of 3.92%.
The value for `Cc1ccccc1C(O)CNc1ccnc(Nc2cccc(C#N)c2)n1` (stereo not given) was 7.69%; that for `N=C(NCc1ccc(O)cc1)Nc1nc(-c2ccc(OCCCn3ccnc3)cc2)cs1` was 6.47%; that for `Nc1cccc(-c2ccc3ccnc(N)c3c2)c1` was 5.56%.
In the case of `COc1ccccc1C1CCN(C2CCC(NC(=O)/C=C/c3cc(F)cc(C(F)(F)F)c3)CC2)CC1` (stereo not given) it was 11.5%; in that of `O=[N+]([O-])c1ccc(/C=N/O)nc1`, 23.4%; in that of `CN(C)Cc1cccc(-c2cc3c(-c4cnn(C)c4)c(Cl)cnc3[nH]2)c1`, 22.2%.
The value for `O=C(Nc1ccccc1)Nc1cccc(-c2cccc(-c3nc4cc(F)ccc4[nH]3)c2)c1` was 3%; that for `N#Cc1ccc(-c2ccc(C(=O)NCCCCN3CCC(c4ccc5c(c4OCC(N)=O)CCCC5)CC3)cc2)cc1` was 3.54%; that for `COc1ccc(-c2ccccc2OCCCNc2nc(NCCc3ccc(O)cc3)nc(N3CCNCC3)n2)cc1` was 13.8%.
For the compound `COc1cc(NCC(O)CNc2cc(OC)c3ccccc3n2)nc2ccccc12`, the IFI worked out at 8.51%.
In turn, `CC(C)c1ccc(CN2CCC(NC(=O)c3ccc(-c4cccc(F)c4)s3)CC2)cc1` came in with an IFI of 17.2%.
In the case of `COc1cccc(OC)c1OCCCON1C(=N)N=C(N)NC1(C)C` it was 2.9%; in that of `CCNC(=O)Nc1ccc(N(C)c2ccnc(NC3CC3)n2)cc1`, 2.97%.
In the case of `CC(C)c1ccc(C=CC(=O)N2CCC(CCN3CCC(c4c[nH]c5ccccc45)CC3)CC2)cc1` it was 7.19%; in that of `COc1ccccc1CNc1ccnc(N2CC(Oc3ccc(F)cc3)C2)n1`, 4%.
Consider `CC(C)C[C@H](NC(=O)c1cc2ccccc2s1)C(=O)N[C@H]1CCN(Cc2ccc(OCCCN(C)C)c(Cl)c2)C1`, for which the IFI came out at 17.2%.
`Cc1cc(=NN=Cc2ccc(Cl)cc2)c2ccccc2[nH]1`: the IFI amounted to 0.7%.
The value for `Nc1nccc2ccc(-c3ccc(NC(=O)Nc4cc(C(F)(F)F)ccc4F)cc3)cc12` was 20.2%; that for `O=C(Nc1ccccc1Cc1ccccc1)c1ccccc1C(F)(F)F` was 0.78%.
On to `CN(C)c1ccc(NC2=NC(N)=NC(C)(C)N2)cc1`, for which the IFI was found to be 1.82%.
The value for `OC(CNc1ccnc(Nc2cccc(Cl)c2)n1)c1ccc(C(F)(F)F)cc1` (stereo not given) was 11%; that for `c1ccc2oc(-c3cc4ccncc4cc3OC3CCNCC3)cc2c1` was 8.77%; that for `CC(C)COc1ccc(Cl)cc1Cc1ccc(-c2nc3c(F)cccc3[nH]2)o1` was 15.5%.
In the case of `Cc1c(C)c2c(c(C)c1O)CC[C@](C)(C(=O)N1CCC(CCN3CCC(c4c[nH]c5ccccc45)CC3)CC1)O2` it was 5.88%; in that of `O=C(NC1CCN(CC2(c3ccccc3F)CCCC2)CC1)c1cc[nH]n1`, 0%.
In the case of `CCCc1cccc(OC)c1OCCCON1C(N)=NC(N)=NC1(C)C` it was 4.51%.
Compound `CCCCN(CCCC)/C(=N/C(=N)NCc1ccc(Cl)c(Cl)c1)NCCCCCCN/C(=N\C(=N)NCc1ccc(Cl)c(Cl)c1)N(CCCC)CCCC` registered an IFI of 22.9%.
In turn, `O=C(Nc1ccc(Cl)cc1)c1cc(Cl)cc2nc(C(F)(F)F)[nH]c12` yielded an IFI of 27.1%.
The value for `C=C[C@]1(C)C[C@@H](OC(=O)CNC[C@@H](O)CN2C[C@H](c3ccnc4ccc(OC)nc34)OC2=O)[C@@]2(C)[C@@H]3C(=O)CC[C@@]3(CC[C@@H]2C)[C@@H](C)[C@@H]1O` was 1.56%; that for `COc1ccc(S(=O)(=O)Nc2ccc(C(=O)NCc3ccccc3C(F)(F)F)cc2)cc1N1CCN(CC2CC2)CC1` was 19.4%; that for `O=C(/C=C/c1ccc(Cl)c(Cl)c1)NCCCCCCN1CCCN(C(=O)Nc2cccc(C(F)(F)F)c2)CC1` was 8.26%.
The compound `Cc1ccc2[nH]c3c(NCCN(C)C)ncnc3c2c1` yielded an IFI of 0%.
The value for `Cc1[nH]c(C)c(-c2ccc(OCc3ccc(F)cc3)nc2)c(=O)c1Br` was 3.57%.
The value for `NC1=NC2(CCCCC2)N(OCCCCCCN2C(=O)c3ccccc3C2=O)C(N)=N1` was 1.43%.
As to `NC(=O)CCC(NC(=O)CNC(=O)Nc1cccc(C(F)(F)F)c1)C(=O)O` (stereo not given), the IFI is 19.9%.
`O=C(Nc1ccc(Cl)c(Cl)c1)Nc1cc(C(F)(F)F)ccc1Cl`: the IFI was 5.71%.
In the case of `CC(C)c1ccc(CN2CCC(CNC(=O)c3cc(-c4cccc(F)c4)cs3)C2)cc1` (stereo not given) it was 14.3%; in that of `CCCCCCN1CCCN(Cc2ccc(C(=O)Nc3ccc(CC)cc3)cc2)CC1`, 13.5%.
In the case of `CC(C)(C)OC(=O)N[C@@H](Cc1ccccc1)C(=O)Nc1cccc(-c2cccc(NC(=O)[C@H](Cc3ccccc3)NC(=O)OC(C)(C)C)c2)c1` it was 0.72%.
For the compound `Nc1nccc2ccc(-c3ccnc(NCc4cccnc4)n3)cc12`, the IFI worked out at 5.56%.
The value for `COc1ccc(S(=O)(=O)Nc2ccc(C(=O)NCc3ccc(C(F)(F)F)cc3)cc2)cc1N1CCN(CC2CC2)CC1` was 20%; that for `CN(C)CCOc1ccc2c(=O)cc(CCc3cccc(F)c3F)n(CC(=O)N(C)Cc3ccc(-c4ccc(C(F)(F)F)cc4)cc3)c2c1` was 2.92%.
`C[C@H]1CN(Cc2cccc(-c3cc(CNC(=O)c4cccc(C(=O)c5ccc(Cl)c(Cl)c5)c4)ccc3F)c2)CCN1` had an IFI of 18.6%.
As to `C/C=C/C=C/C1=NCCc2cc(OCCC)ccc21`, the IFI stood at 8.76%.
As for `CCCCOc1c(CNCCCCCCNCc2ccc3ccccc3c2OCCCC)ccc2ccccc12`, the IFI was determined as 16.6%.
As to `CCN1CCC(N(Cc2ccc(-c3ccc(C(F)(F)F)cc3)cc2)C(=O)Cn2c(SCc3cccc(F)c3F)cc(=O)c3ccccc32)C1` (stereo not given), the IFI amounted to 7.14%.
The value for `Cc1[nH]c(C)c(-c2ccc(Oc3ccccc3)cc2)c(=O)c1Br` was 6.11%; that for `Cc1cc(=NN=CC=Cc2ccccc2)c2cc(F)ccc2[nH]1` was 0.75%; that for `Oc1ccc(CCCNc2nc(NCc3ccccc3-c3ccccc3)nc(N3CCNCC3)n2)cc1` was 14.9%.
The value for `N#CCOc1c(C2CCN(CCCCNC(=O)c3ccc(-c4ccc(C(F)(F)F)cc4)cc3)CC2)ccc2c1CCCC2` was 7.08%.
The value for `CCn1c(-c2nonc2N)nc2c(-c3cccc(NC(=O)NCc4ccccc4)c3)ncc(OCCCN)c21` was 12.9%; that for `Cc1ccc(OCC2CCN(c3ncc(C(=O)NC4CC4)cc3Cl)CC2)cc1` was 0%.
The compound `O=C(/C=C/c1ccc(C(F)(F)F)cc1)NCCCCCN1CCCN(C(=O)Nc2ccc(Cl)c(C(F)(F)F)c2)CC1` came in with an IFI of 18.8%.
The value for `COc1ccc(CNCc2ccc(-c3ccc(-c4nc5cc(F)ccc5[nH]4)cc3)cc2)cc1` was 13.1%; that for `CNc1nc(Nc2ccccc2C)nc2ccccc12` was 2.21%.
The compound `CS(=O)(=O)c1ccc2c(c1)CCN(CCC1CCC(NC(=O)C(=Cc3ccc(Cl)cc3Cl)c3ccc(-c4ccccc4)cc3)CC1)CC2` (stereo not given) displayed an IFI of 5.48%.
In the case of `N/C(=N\c1cccc(Cc2ccccc2)n1)NCc1ccccc1` it was 21%.
In the case of `O=S(=O)(NCCN1CCCC1)c1ccc(-c2cccc(CNCc3ccc(F)cc3)c2)s1` it was 9.65%; in that of `O=C(Nc1ccc([N+](=O)[O-])cc1)Nc1cc(OCC(F)(F)F)cc(OCC(F)(F)F)c1`, 9.6%.
In the case of `C=C(C)Cn1cc(C2CCN(CCN3CCC(CNC(=O)c4ccc(-c5ccc(C#N)cc5)cc4)CC3)CC2)c2ccccc21` it was 10.9%; in that of `Cc1ccc(C)c(NC(=O)CC2C(=O)N(c3ccccc3)C(=S)N2Cc2ccco2)c1` (stereo not given), 0.76%; in that of `Cc1noc(C)c1-c1cccc(CNCc2cccc(-c3cccc(-c4nc5ccccc5[nH]4)c3)c2)c1`, 3.92%.
As for `CCNc1cc(C)nc(Nc2ccccc2)n1`, the IFI stood at 2.94%.
The value for `CC(C)CNCc1ccc(OCc2cccc(COc3ccc(CNCC(C)C)cc3I)c2)c(I)c1` was 8.89%.
`Nc1nccc2ccc(-c3ccc(Oc4ccccc4)cc3)cc12` yielded an IFI of 20.7%.
In the case of `CCn1cc(-c2nc(-c3cc(OC)cc(OC)c3)no2)c(=O)c2ccccc21` it was 4.35%; in that of `C=CC(C)C1OC(=O)c2cc(OC)cc(OC)c21` (stereo not given), 27%; in that of `CC(C)COc1ccc(Cl)cc1Cc1ccc(-c2nc3cc(CCN4CCCC4)ccc3[nH]2)o1`, 22.2%.
